Inconclusive results are not listed. Calls of active or inactive are those of the source. Calls follow the shape of the dose curve; as a rule, active = well fitted inhibition curve with a large enough effect; inconclusive = small, poorly fitted or top-dose-only effect; inactive = flat fitted curve, though single readings scatter.

This experiment deals with CRL-7250. The experiment can be described thus: qHTS assay to identify novel small-molecules to repurpose for Merkel cell carcinoma treatment (AID 1296009). Also: nearly all actives have a fitted effect of over 60% in size. As to conditions: MCC and control cell lines, CellTiter-Glo viability, 72 h; series mostly up to 92 µM; activity change, negative = cytotoxicity: at the top concentration. The method in brief: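 Dose-response viability screen; 72 hr exposure at 37 degree celsius; CellTiter-Glo added, 10 min room temperature, luminescence read; RLUs scaled between no-cell and DMSO wells.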
Take `CC1(C)CC[C@]2(C(=O)O)CC[C@]3(C)C(=CCC4[C@@]5(C)CC[C@H](O[C@H]6O[C@H](C(=O)O)[C@@H](O)[C@H](O[C@@H]7O[C@H](CO)[C@H](O)[C@H](O)[C@H]7O)[C@H]6O)C(C)(C)C5CC[C@]43C)[C@@H]2C1` (stereo partly drawn): the outcome was “inactive [at 9.27 µM]”. For the molecule `O=c1c2cccnc2n(-c2cccc([N+](=O)[O-])c2)c(=O)n1Cc1ccncc1`, the molecule was classed as inactive. For the molecule `CC1(C)C(=O)N2c3ccccc3[C@]3(CC(n4cnc5ccccc5c4=O)C(=O)O3)[C@H]2N1O` (stereo partly drawn), the “outcome” value was “inactive [at 17.4 µM]”.

Regarding `CC(C)CCC[C@@H](C)[C@H]1CC[C@H]2[C@@H]3CC=C4C[C@@H](OC(=O)NCCN(C)C)CC[C@]4(C)[C@H]3CC[C@]12C`, the result was inactive. `CO[C@@H](Cc1ccc(OCCc2nc(-c3ccccc3)oc2C)c2ccsc12)C(=O)O`: the molecule was called inactive. For the molecule `COC(=O)C1=C[C@@H](O)[C@@H](O)[C@H](O[C@@H]2O[C@H](COC(=O)/C=C/c3ccccc3)[C@@H](O)[C@H](O)[C@H]2O)C1`, the “outcome” value is “inactive [at 17.4 µM]”. Consider `Nc1ncnc2c1ncn2[C@H]1O[C@@H](C(=O)N2CCN(CC(=O)Nc3cccc4c3CNC4=O)CC2)[C@H](O)[C@@H]1O`, for which the result was inactive.

`CCn1nnnc1NCc1ccc(C(C)C)cc1`: the call was inactive.

On to `CC12CCC3C(C)(C)C(O)CCC3(C)C1Cc1c(oc(C(=O)O)cc1=O)O2` (stereo not drawn), for which the result was inactive. `COC(=O)C(CC1(O)c2ccccc2N2C(=O)C(CC(C)C)NC21)n1cnc2ccccc2c1=O` (stereo not drawn): the “outcome” value was “inactive [at 17.4 µM]”. For `Cc1ccc([C@@H]2CC=C(C(=O)O)[C@H](c3ccc(C(C)(C)C)cc3)N2S(=O)(=O)c2ccc(C)cc2)cc1`, the call was inactive.

In the case of `CC(C)C1(O)NC(=O)C(CC2(O)c3ccccc3N3C(=O)C(C)(C)NC32)n2c1nc1ccccc1c2=O` (stereo not drawn), the “outcome” value is “inactive [at 17.4 µM]”. For the molecule `CC(C)(O)C1=CCC23COC(C2)C(O)(C(=O)O)CCC13` (stereo not drawn), the molecule was classed as inactive. For `CC(NC(=O)[C@H](Cc1ccccc1)NC(=O)OCc1ccccc1)C(=O)CF` (stereo partly drawn), the outcome was inactive.

For `CCC(O)(C(=O)OCc1ccccc1NC(=O)CCC(=O)O)C(C)O` (stereo not drawn), the result was inactive. Turning to `C/C=C(/C)C(=O)O[C@H]1C[C@]2(C)O[C@@H]2[C@@H](OC(C)=O)[C@@]2(C)CC[C@@](O)(C(C)C)[C@H]12`, the molecule was classed as inactive. The same measure for `C/C(=C/CCC(CO)C1CCC2(C)C3CCC4C(C)(C)C(OC5OC(CO)C(O)C(O)C5O)CC(O)C45CC35CCC12C)COC1OC(CO)C(O)C(O)C1O` (stereo not drawn): “inactive [at 17.4 µM]”; for `C=C1CC[C@@]2(OC1)O[C@H]1CC3[C@@H]4CC=C5C[C@@H](O)C[C@@H](O[C@@H]6OC[C@H](O)[C@H](O)[C@H]6O[C@@H]6O[C@@H](C)[C@H](O)[C@@H](O)[C@H]6O)[C@]5(C)C4CC[C@]3(C)[C@H]1[C@@H]2C` (stereo partly drawn): “inactive [at 17.4 µM]”.

Source of the values: PubChem BioAssay (NCATS).
